Measurements from PubChem BioAssay AID1851 (National Center for Advancing Translational Sciences (NCATS), 2009).
Where “and” joins values, the source holds several entries; their conditions need not be identical. Equal entries are not always repeated. The campaign covered roughly 16,000 compounds. About 4,000 (25%) were called active. Roughly 26% stayed inconclusive and do not appear here. The list is a sample of the results. A number with no mark means an inactive call. The call rests on the fitted dose curve; in most records, active means well fitted curve in the direction sought with a large enough effect; inconclusive means small, poorly fitted or top-dose-only effect, or effect the other way; inactive means no such curve, though single readings can be large or run the other way.

target: Cytochrome P450 2C9 (Homo sapiens) (UniProt P11712); experiment: Cytochrome panel assay with activity outcomes; conditions: recombinant CYP, pro-luciferin dealkylation, luminescence, p450-cyp2c9; series mostly up to 57.1 µM
Sequence (P11712 whole entry, looked up): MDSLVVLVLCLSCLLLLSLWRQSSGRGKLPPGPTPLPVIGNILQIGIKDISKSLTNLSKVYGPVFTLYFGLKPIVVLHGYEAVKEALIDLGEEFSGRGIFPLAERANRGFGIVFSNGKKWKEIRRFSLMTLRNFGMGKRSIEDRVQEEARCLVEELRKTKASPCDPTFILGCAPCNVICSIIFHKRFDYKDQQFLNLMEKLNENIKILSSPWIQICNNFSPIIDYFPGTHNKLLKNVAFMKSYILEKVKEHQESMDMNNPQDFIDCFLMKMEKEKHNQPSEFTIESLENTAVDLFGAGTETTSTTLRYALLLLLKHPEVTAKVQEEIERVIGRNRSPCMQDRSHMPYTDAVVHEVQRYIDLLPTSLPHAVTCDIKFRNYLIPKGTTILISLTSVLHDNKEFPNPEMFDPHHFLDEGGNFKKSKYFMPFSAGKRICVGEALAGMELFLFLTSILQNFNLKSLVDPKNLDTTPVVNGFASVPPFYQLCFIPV
On the % scale 0 is the no-effect control and ±100 the full control effect.

Compound	activity, negative = inhibition	AC50
CC(=O)[C@@H]1CC[C@@H]2[C@@H]3CC=C4C[C@H](OS(=O)(=O)O)CC[C@@]4(C)[C@H]3CC[C@]21C	inactive	–
CCCN1CC[C@@H]2c3cc(O)ccc3CC[C@H]21	inactive	–
O=[N+]([O-])c1cc(O)c(O)c([N+](=O)[O-])c1	–	0.794 µM (active)
CCCN(CCC)[C@@H]1CCc2ccc(O)cc2C1	inactive	–
CC(C)[C@@]1(NC(=O)[C@@H]2C[C@H]3c4cccc5[nH]cc(c45)C[C@@H]3N(C)C2)O[C@]2(O)[C@H]3CCCN3C(=O)[C@H](Cc3ccccc3)N2C1=O	–	2.51 µM (active)
c1csc(CN2CC[C@@]3(CCCNC3)C2)n1	inactive	–
O=P(O)(O)c1ccccc1 (tested in a mixture with another compound)	0.15% [at 11.4 µM]	–
CCCCC1(CCCC)C(=O)NC(=Nc2cccc(C)c2)NC1=O	–	5.01 µM (active)
OCc1cnc[nH]1	inactive	–
COc1ccc2c(c1)[C@]13CCCC[C@@H]1[C@H](C2)N(C)CC3	inactive	–
NC[C@@H](Cc1ccccc1)P(=O)(O)O	22.3% [at 11.4 µM]	–
CS(=O)(=O)O[C@H]1CN2CCC1CC2	8.53% [at 11.4 µM]	–
c1cc(CN2CCC3(CCNCC3)CC2)ccn1	inactive	–
CCNC(=O)O/N=C(\C)c1sc(-c2ccccc2)nc1C	–	8.91 µM (active)
CN1C[C@H](C(=O)N[C@@]2(C)O[C@@]3(O)[C@H]4CCCN4C(=O)[C@@H](Cc4ccccc4)N3C2=O)C=C2c3cccc4[nH]cc(c34)C[C@@H]21	-17.2% [at 11.4 µM]	–
O=P(Nc1ccccc1)(Nc1ccccc1)Oc1cccc(Cl)c1	–	12.6 µM (active)
O=C1Nc2ccc(I)cc2/C1=C/c1cc(Br)c(O)c(Br)c1	–	12.6 µM (active)
CCC(=Nc1cc(OC)ccc1OC)c1c(O)[nH]c(=O)[nH]c1=O	inactive	–
COc1cc2c(cc1OC)[C@@]13CCN4CC5=CCO[C@H](CC(=O)O)[C@@H]([C@H]1N2)[C@H]5C[C@H]43	-2.18% [at 11.4 µM]	–
C[C@@]12CC[C@@H]3[C@H](CCC4=CC(=O)CC[C@]43C)[C@@H]1CC[C@@H]2C(=O)COS(=O)(=O)c1ccc(Br)cc1	-18.3% [at 11.4 µM]	–
N[C@H](Cc1ccc(N(CCCl)CCCl)cc1)C(=O)O	inactive	–
C[C@@H](O)CN(CCN(C[C@@H](C)O)C[C@@H](C)O)C[C@@H](C)O.O=[N+]([O-])O.[Cu]	–	0.794 µM (active)

Compound	activity, negative = inhibition	AC50
NC(N)=NC(=O)c1nc(Cl)c(N)nc1N	inactive	–
C=CCN1C[C@H](C)N([C@H](c2ccc(C(=O)N(CC)CC)cc2)c2cccc(O)c2)C[C@H]1C	–	3.98 µM (active)
NC1=Nc2ccccc2Oc2ccccc21	inactive	–
c1ccc2c(c1)[I+]c1ccccc1-2	–	1 µM (active) and 100 nM (active)
Cc1cc(OCC(=O)OC(C)C)c2c3c(c(=O)oc2c1)CCCC3	–	2 µM (active)
CC(C)(C)NC[C@H](O)c1cc(Cl)c(N)c(Cl)c1	inactive	–
CCOC(=O)c1cncn1[C@H](C)c1ccccc1	inactive	–
CN1[C@H]2CC(=O)C[C@@H]1[C@@H](O)C2	inactive	–
CCCCCCCC/C=C\CCCCCCCC(N)=O	inactive	–
C=CCN1CCC2(C)c3cc(O)ccc3C[C@H]1[C@H]2C	inactive	–
COc1cc(C=C(C#N)C#N)cc(O)c1O	–	2.51 µM (active)
c1ccc(N2CCC3(CCNCC3)CC2)cc1	inactive	–
Clc1cncc(N2CCNCC2)n1	–	2 µM (active)
COc1cc(N)c(Cl)cc1C(=O)N[C@@H]1CN2CCC1CC2	–	12.6 µM (active)
O=C(Nc1ccc(F)cc1F)c1cccnc1Oc1cccc(C(F)(F)F)c1	inactive	–
S=C=Nc1cccc(C2(N3CCCCC3)CCCCC2)c1	inactive	–
COc1ccc(Cc2nccc3cc(OC)c(OC)cc23)cc1OC	inactive	–
C[C@]12N[C@H](Cc3ccccc31)c1ccccc12	inactive	–
CCc1ccccc1NC(=O)NC1CC2CCC(C1)N2Cc1cccs1 (stereo not given)	inactive	–
C[C@@]12CC[C@H](O)C[C@@H]1CC[C@H]1[C@H]2CC[C@@]2(C)[C@@H](C3=CC(=O)OC3)CC[C@]12O	inactive	–
CCCN(CCC)C(=O)Cc1c(-c2ccc(Cl)cc2)nc2c(Cl)cc(Cl)cn12	inactive	–
NCCc1c[nH]c2ccc(C(N)=O)cc12	inactive	–

Compound	activity, negative = inhibition	AC50
CCOC(=O)N1CCC(NC(=O)CCc2nc(C3=CCN(C)CC3)no2)CC1	inactive	–
N=C(N)n1cc(/C=N\N=C(N)N)cn1	5.35% [at 11.4 µM]	–
CCC1(C)CC(=O)NC(=O)C1	inactive	–
CCCN(CCC)[C@@H]1CCc2cccc(O)c2C1	inactive	–
COc1cc2c3cc1Oc1c(O)c(OC)cc4c1[C@@H](Cc1ccc(cc1)Oc1cc(ccc1O)C[C@H]3N(C)CC2)N(C)CC4	2.87% [at 11.4 µM]	–
CN(C)CCCNc1c2c(nc3ccc(Cl)cc13)CCCC2	6.4% [at 11.4 µM]	–
CC(C)N[C@@H](C)Cc1ccc(I)cc1	inactive	–
N#Cc1ccc(CN2CC[C@@]3(CCCN(C(=O)Oc4ccccc4)C3)C2)cc1	inactive	–
O=C(O)[C@@H]1[C@H](C(=O)O)[C@]2(Cl)C(Cl)=C(Cl)[C@@]1(Cl)C2(Cl)Cl	-24.4% [at 11.4 µM]	–
N#CCCN	inactive	–
COc1ccc(OC)c([C@H](O)[C@H](C)N)c1	inactive	–
O=C1C=C2C=C[C@H]3C[C@@]2(O1)[C@H]1CCCCN31	inactive	–
CC(C)c1ccc2c(c1)c(SC(C)(C)C)c(CC(C)(C)C(=O)O)n2Cc1ccc(Cl)cc1	–	6.31 µM (active)
CCCN1CCC[C@@H]2Cc3nc(N)ncc3C[C@H]21	inactive	–
N[C@@H](Cc1ccccc1)P(=O)(O)O	-8.88% [at 11.4 µM]	–
O=c1[nH]c2ccccc2n1C1CCN(CCCC(c2ccc(F)cc2)c2ccc(F)cc2)CC1	inactive	–
N[C@@H](Cn1ccc(=O)n(Cc2ccc(C(=O)O)cc2)c1=O)C(=O)O	inactive	–
c1ccc2sc(C3(N4CCCCC4)CCCCC3)cc2c1	inactive	–
C[C@]12CC[C@@H]3[C@H](CCC4=CC(=O)CC[C@]43C)[C@]1(O)CC[C@@]2(O)C(=O)CO	-5.6% [at 11.4 µM]	–
COC(=O)C1(C)C=C2C(=C(C)C(=O)C2C)CN1 (stereo not given)	inactive	–
C[C@@H]1O[C@@H](O[C@H]2C[C@@H](O)[C@]3(CO)[C@@H]4[C@@H](O)C[C@]5(C)[C@H]([C@@H]6COC(=O)C6)CC[C@@]5(O)[C@H]4CC[C@@]3(O)C2)[C@H](O)[C@H](O)[C@@H]1O	inactive	–
CCc1cc2c(nc1CC)CCN(CC/C(C)=N/OC)C2	7.8% [at 11.4 µM]	–

Compound	activity, negative = inhibition	AC50
CC1(C)CCC2=C(O1)c1ccccc1C(=O)C2=O	–	31.6 µM (active)
CC[N+](C)(C)c1cccc(O)c1	inactive	–
O=C(O)Cc1cccnc1C(=O)O	inactive	–
NS(=O)(=O)c1ccc(-c2ccc([As](=O)(O)O)cc2)cc1	14.8% [at 11.4 µM]	–
Cc1nc2ccccc2cc1C[N+]12CN3CN(CN(C3)C1)C2	18.3% [at 11.4 µM]	–
CC(C)[C@@]1(NC(=O)[C@@H]2C[C@H]3c4cccc5[nH]cc(c45)C[C@@H]3N(C)C2)O[C@@]2(O)[C@H]3CCCN3C(=O)[C@H](Cc3ccccc3)N2C1=O	–	2.51 µM (active) and 6.31 µM (active)
CC[C@H]1CN2CCc3cc(OC)c(OC)cc3[C@H]2C[C@@H]1C[C@H]1NCCc2c1[nH]c1ccc(O)cc21	5.99% [at 11.4 µM]	–
CC1=C(C)[N+](=O)C2(O)CCCCC2(C)N1[O-] (stereo not given)	inactive	–
COc1cc2c3cc1Oc1cc(ccc1O)C[C@@H]1c4c(cc(OC)c(O)c4Oc4cccc(c4)C[C@H]3N(C)CC2)CC[N+]1(C)C	inactive	–
CC(=O)O[C@@H]1CN2CCC1CC2	inactive	–
C=C(CC1(C(C)NP(=O)(c2ccccc2)c2ccccc2)CC1)c1ccccc1 (stereo not given)	–	7.94 µM (active)
Oc1ccc([C@H](O)[C@@H]2CCCCN2)cc1O	-5.3% [at 11.4 µM]	–
Clc1ccc([C@@H](OCCN2CCCCC2)c2ccccc2)cc1	-7.32% [at 25.6 µM]	–
CN1C(=O)C(C2c3ccccc3C(=O)N2Cc2ccc([N+](=O)[O-])cc2)C(=O)N(C)C1=O (stereo not given)	–	25.1 µM (active)
Cc1ccc(C2(c3ccc(C)c(O)c3C)CCN(C)CC2)c(C)c1O	7.08% [at 11.4 µM]	–
O=[N+]([O-])O[C@H]1CO[C@H]2[C@H]1OC[C@@H]2O[N+](=O)[O-]	28.9% [at 25.6 µM]	–
OC(c1ccccc1)(c1ccccc1)C1CCNCC1	inactive	–
Nc1ccc(S(=O)(=O)c2ccc(NCN3C(=O)NC(=O)C(=O)C3=O)cc2)cc1	7.48% [at 11.4 µM]	–
O=C(O)C[O][Sb][O]CC(=O)O	3.17% [at 11.4 µM]	–
